Assay results from PubChem BioAssay (Tox21).
Values without a mark were called inactive. Where a call stands in place of a potency, no number is given. The source made the active and inactive calls. Calls follow the shape of the dose curve; as a rule, active = well fitted curve in the direction sought with a large enough effect in the repeat runs; inconclusive = weak or mixed curves; inactive = flat fitted curve, though single readings scatter.

Assay: qHTS assay to test for compound auto fluorescence at 590 nm (red) in HepG2 cell free culture (AID 720684)
Conditions: cell-free medium autofluorescence, red 540/590 nm; series mostly up to 91.3 µM
Method in brief: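 Steps: dispense MEM/10% FBS medium, no cells; pin compound or DMSO vehicle; read red channel, Ex/Em 540/590 nm. Output given as Rose Bengal sodium equivalents.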
In the case of `C=C(c1ccc(C(=O)O)cc1)c1cc2c(cc1C)C(C)(C)CCC2(C)C`, the Potency is reported as “inactive”.
With `CN1[C@@H]2CC[C@@H]1CC(OC(=O)C(CO)c1ccccc1)C2` (some centres not stated) the Potency was “inactive”.
In the case of `CN(C)c1ccc(N=Nc2ccccc2C(=O)O)cc1`, the Potency is reported as “inactive”.
With `O=C1c2c(O)ccc(O)c2C(=O)c2c(NCCNCCO)ccc(NCCNCCO)c21` the fluorescence, % of Rose Bengal was -0.463% [at 18.6 µM].
With `CCCCCCCC/C=C\CCCCCCCC(=O)N(C)CC(=O)O` the Potency was “inactive”.
With `Clc1ccc(C(Cn2ccnc2)OCc2ccsc2Cl)c(Cl)c1` (configuration not stated) the Potency was “inactive”.
`CCCCOc1ccc(C(=O)CCN2CCCCC2)cc1` showed a fluorescence, % of Rose Bengal of -0.355% [at 18.6 µM].
In the case of `COc1ccc2sc(C(=O)Nc3nnn[nH]3)c(OC(C)C)c2c1`, the Potency is reported as “inactive”.
For `Cc1c(-c2ccc(O)cc2)n(Cc2ccc(OCCN3CCCCCC3)cc2)c2ccc(O)cc12`, the Potency was “inactive”.
With `CN(C)c1ccc(N=NS(=O)(=O)O)cc1` the Potency was “inactive”.
In the case of `c1cc(OCC2CO2)cc(OCC2CO2)c1` (configuration not stated), the Potency is reported as “inactive”.
With `Cc1cc2c(C(C)C)c(O)c(O)c(C=O)c2c(O)c1-c1c(C)cc2c(C(C)C)c(O)c(O)c(C=O)c2c1O` the Potency was “inactive”.
For `C=C[C@](C)(O)CC[C@@H]1[C@@]2(C)CCCC(C)(C)[C@@H]2CC[C@@]1(C)O`, the Potency was “inactive”.
With `CC(=O)OC(OC(C)=O)c1ccc([N+](=O)[O-])o1` the Potency was “inactive”.
In the case of `COC(=O)C1=C(C)NC(C)=C(C(=O)OCCCN2CCC(c3ccccc3)(c3ccccc3)CC2)C1c1cccc([N+](=O)[O-])c1` (configuration not stated), the Potency is reported as “inactive”.
With `CC=O` the Potency was “inactive”.
With `CCN(CC)CCOc1ccc(C(O)(Cc2ccc(Cl)cc2)c2ccc(C)cc2)cc1` (configuration not stated) the Potency was “inactive”.
For `N#CSCSc1nc2ccccc2s1`, the Potency was “inactive”.
For `S=C(SSSSSSC(=S)N1CCCCC1)N1CCCCC1`, the fluorescence, % of Rose Bengal was -0.0342% [at 18.6 µM].
In the case of `Cc1cc(Nc2ccc(O)cc2)ccc1N`, the Potency is reported as “inactive”.
In the case of `CCCCCCOc1cc(C)c(O)c(C)c1C`, the Potency is reported as “inactive”.
In the case of `NC(=O)c1nc(-c2cccc(-c3cc(F)ccc3OCC(F)(F)C(F)(F)F)c2)n[nH]1`, the Potency is reported as “inactive”.
For `COC(=O)[C@]1(C)CCC[C@@]2(C)[C@H]1CC=C1C=C(C(C)C)CC[C@@H]12`, the Potency was “inactive”.
For `O=C1NC2CCCCN2C12CCN(CCCN1c3ccccc3CCc3ccc(Cl)cc31)CC2` (configuration not stated), the Potency was “inactive”.
For `NCCCC(O)(P(=O)(O)O)P(=O)(O)O`, the Potency was “inactive”.
With `Oc1ccc(-c2ccc(O)cc2)cc1` the Potency was “inactive”.
For `CNCC[C@H](Oc1cccc2ccccc12)c1cccs1`, the Potency was “inactive”.
In the case of `SCCCCCCCCS`, the Potency is reported as “inactive”.
With `NC(=O)C(=O)N/N=C/c1ccc([N+](=O)[O-])o1` the Potency was “inactive”.
With `C[C@]12CC[C@H]3C(=CCc4cc(O)ccc43)[C@@H]1CCC2=O` the Potency was “inactive”.
In the case of `CN1[C@@H]2CC[C@H]1CC(OC(=O)C(CO)c1ccccc1)C2` (some centres not stated), the Potency is reported as “inactive”.
With `O=C1Nc2ccc(Cl)cc2[C@@](C#CC2CC2)(C(F)(F)F)O1` the Potency was “inactive”.
With `C[C@H]1O[C@@H](O[C@H]2[C@@H](O)C[C@H](O[C@H]3[C@@H](O)C[C@H](O[C@H]4CC[C@@]5(C)[C@H](CC[C@@H]6[C@@H]5C[C@@H](O)[C@]5(C)[C@@H](C7=CC(=O)OC7)CC[C@]65O)C4)O[C@@H]3C)O[C@@H]2C)C[C@H](O)[C@@H]1O` the Potency was “inactive”.
For `CC1=C(/C=C/C(C)=C/C=C/C(C)=C\C=O)C(C)(C)CCC1`, the Potency was “inactive”.
In the case of `CC(C)(C)CC(C)(C)c1ccccc1O`, the Potency is reported as “inactive”.
In the case of `CN(C)CCCN1c2ccccc2CCc2ccccc21`, the Potency is reported as “inactive”.
For `NC1(c2ccc(-c3nc4ccn5c(=O)[nH]nc5c4cc3-c3ccccc3)cc2)CCC1`, the Potency was “inactive”.
